# Results filed as inconclusive are left out. A number with no mark means an inactive call. Activity calls are given as the source filed them. The call rests on the fitted dose curve; in most records, active means well fitted cell-killing curve with a large enough effect; inconclusive means small, poorly fitted or top-dose-only effect, or effect the other way; inactive means no such curve, though single readings can be large or run the other way.
# Assay: Viability qHTS for spleen associated tyrosine kinase inhibitor (SYKi) drug resistant MV4-11 cells (AID 1963824); further: nearly all actives have a fitted effect of over 35% in size
# Settings: SYKi-resistant MV4-11 viability, CellTiter-Glo, 72 h; series mostly up to 45 µM
# Method in brief: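 SYK-inhibitor-resistant MV4-11 AML cells were seeded at 500 per well onto compound and cultured 72 hours (37 °C, 5% CO2). CellTiter-Glo was then added, and after 10 min at room temperature, luminescence gave viability.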
# Potency means the concentration at half of the fitted maximal effect.
Compound,Potency,"viability, % of control"
CC(C)(C)n1nc(-c2cccc3ccccc23)c2c(N)ncnc21,14.6 µM (active),
O=C(/C=C/c1ccc(O)cc1)OC[C@H]1O[C@@H](OC(=O)/C=C/c2ccccc2)[C@H](O)[C@@H](O)[C@@H]1O,inactive,
C/C=C(/C)C(=O)O[C@H]1[C@H](OC(=O)/C(C)=C\C)[C@@]23C(CC1(C)C)[C@]1(CCC4[C@@]5(C)CC[C@H](O[C@@H]6O[C@H](C(=O)O)[C@@H](O)[C@H](O[C@@H]7O[C@H](CO)[C@H](O)[C@H](O)[C@H]7O[C@@H]7O[C@@H](C)[C@H](O)[C@@H](O)[C@H]7O[C@@H]7OC[C@@H](O)[C@H](O)[C@H]7O)[C@H]6O[C@@H]6O[C@H](CO)[C@H](O)[C@H](O)[C@H]6O)C(C)(C)C5CC[C@@]4(C)[C@]1(C)C[C@H]2O)O[C@H]3O (stereo partly specified),0.776 µM (active),
COc1ccc(CN2CCN(C(=O)CCNC(=O)c3ccc(C(C)(C)C)cc3)CC2)cc1,9.2 µM (active),
O=C1CCCC2=C1C1(CCCC1)N=C(Nc1nc3ccccc3o1)N2,3.66 µM (active),
COc1ccc([C@@]2(O)c3c(ccc4c3OC(C)(CCC=C(C)C)C=C4)NC(=O)[C@@H]2OC)cc1 (stereo partly specified),inactive,
C=C1C(OC(C)=O)[C@@]23CCC4[C@](C)(C(=O)O)CCC[C@@]4(C)[C@]2(O)CC[C@H]1C3 (stereo partly specified),inactive,
CC(C)n1cnc2c(Nc3cccc(Cl)c3)nc(NCCO)nc21,1.84 µM (active),
CCOc1ccc(-n2c([C@@H](C)N(Cc3cccnc3)C(=O)Cc3ccc(OC(F)(F)F)cc3)nc3ncccc3c2=O)cc1,16.4 µM (active),
Cc1ccc(-c2c(C(=O)CF)n(CCCO)c3ncnc(N)c23)cc1,10.3 µM (active),
CC1(C)CC[C@]23CO[C@@]4(CCC5[C@@]6(C)CC[C@H](O[C@@H]7OC[C@H](O[C@@H]8O[C@H](CO)[C@@H](O)[C@H](O)[C@H]8O[C@@H]8OC[C@@H](O)[C@H](O)[C@H]8O)[C@H](O)[C@H]7O)[C@@](C)(CO)C6CC[C@@]5(C)[C@]4(C)CC2=O)[C@@H]3C1 (stereo partly specified),4.91 µM (active),
C[C@]12C=C[C@@]3(CCC4[C@](C)(CO)CCC[C@@]4(C)C3CC1)C2 (stereo partly specified),9.2 µM (active),
CCc1cc2c(cc1CC)CC(NCC(O)c1ccc(O)c3[nH]c(=O)ccc13)C2 (stereo unspecified),13 µM (active),
COc1cc(OCc2cccc(-c3ccccc3)c2C)cc(OC)c1CN1CCCC[C@H]1C(=O)O,8.33 µM (active),
C=C1CCC2C(C)(C(=O)O)CCCC2(C)C1CCC(C)CC(=O)O (stereo unspecified),4.53 µM (active),
C=C(C(=O)O)[C@@H]1CC[C@@]2(C)CCC[C@@](C)(O)[C@@H]2C1,inactive,
CC1(C)C=CN2C(=O)C3=CCCN3C(=O)[C@@H]2C[C@@]12Nc1ccccc1C2=O,inactive,
C/C=C(\C)C(=O)OC[C@H]1O[C@H](O[C@H]2O[C@H](CO)[C@@H](OC(=O)/C(C)=C/C)[C@H](O)[C@H]2O[C@@H]2O[C@H](CO)[C@@H](O)[C@H](O)[C@H]2O)[C@H](O[C@@H]2O[C@H](CO)[C@@H](O)[C@H](O)[C@H]2O)[C@@H](O)[C@@H]1O,,92.1% [at 9.25 µM]
CCCCCCCCCCCCCC#CC(=O)[C@@H]1COC(C)(C)N1C(=O)OC(C)(C)C,inactive,
Cc1cc(Nc2ncnc3ccc(NC4=NC(C)(C)CO4)cc23)ccc1Oc1ccn2ncnc2c1,16.4 µM (active),
C=C(CO[C@@H]1O[C@H](CO[C@@H]2OC[C@](O)(CO)[C@H]2O)[C@@H](O)[C@H](O)[C@H]1O)C1Cc2cc(C(C)=O)ccc2O1 (stereo partly specified),inactive,
C/C=C(\C)C(=O)OC1C2(O)CC3=C4CC(=O)OC(c5ccoc5)C4(C)CCC3C(C)(C2=O)C(C(OC(C)=O)C(=O)OC)C1(C)C (stereo unspecified),4.85 µM (active),
COc1ccc(C[C@H](N)C(=O)N[C@H]2[C@@H](O)[C@H](n3cnc4c(N(C)C)ncnc43)O[C@@H]2CO)cc1,0.184 µM (active),
Cn1cc(C2=C(c3cn(CCCSC(=N)N)c4ccccc34)C(=O)NC2=O)c2ccccc21,0.411 µM (active),
CC(=O)Oc1ccc(C2(c3ccc(OC(C)=O)cc3)Oc3ccccc3NC2=O)cc1,2.99 µM (active),
CC(C)S(=O)(=O)NC[C@H](C)c1ccc(NC(=O)c2cc(F)cc(F)c2)cc1,14.6 µM (active),
